Inhibition data for four compounds are collected here from ChEMBL document CHEMBL1961873, “Compounds: GSK PKIS; Assays: Nanosyn kinase panel” (2012).

Test [1] has as its system Epidermal growth factor receptor (Homo sapiens), P00533 [T790M]. Conditions: at 1 µM.
Test [2] relates to Epidermal growth factor receptor (Homo sapiens), P00533 [L858R,T790M]. The conditions noted are these: at 0.1 µM.
Test [3] shares this test system. Conditions: at 1 µM.
The target of test [4] is Ephrin type-A receptor 2 (Homo sapiens) (UniProt P29317). Conditions: at 0.1 µM.
Chain of Ephrin type-A receptor 2 (Homo sapiens) (P29317 whole entry): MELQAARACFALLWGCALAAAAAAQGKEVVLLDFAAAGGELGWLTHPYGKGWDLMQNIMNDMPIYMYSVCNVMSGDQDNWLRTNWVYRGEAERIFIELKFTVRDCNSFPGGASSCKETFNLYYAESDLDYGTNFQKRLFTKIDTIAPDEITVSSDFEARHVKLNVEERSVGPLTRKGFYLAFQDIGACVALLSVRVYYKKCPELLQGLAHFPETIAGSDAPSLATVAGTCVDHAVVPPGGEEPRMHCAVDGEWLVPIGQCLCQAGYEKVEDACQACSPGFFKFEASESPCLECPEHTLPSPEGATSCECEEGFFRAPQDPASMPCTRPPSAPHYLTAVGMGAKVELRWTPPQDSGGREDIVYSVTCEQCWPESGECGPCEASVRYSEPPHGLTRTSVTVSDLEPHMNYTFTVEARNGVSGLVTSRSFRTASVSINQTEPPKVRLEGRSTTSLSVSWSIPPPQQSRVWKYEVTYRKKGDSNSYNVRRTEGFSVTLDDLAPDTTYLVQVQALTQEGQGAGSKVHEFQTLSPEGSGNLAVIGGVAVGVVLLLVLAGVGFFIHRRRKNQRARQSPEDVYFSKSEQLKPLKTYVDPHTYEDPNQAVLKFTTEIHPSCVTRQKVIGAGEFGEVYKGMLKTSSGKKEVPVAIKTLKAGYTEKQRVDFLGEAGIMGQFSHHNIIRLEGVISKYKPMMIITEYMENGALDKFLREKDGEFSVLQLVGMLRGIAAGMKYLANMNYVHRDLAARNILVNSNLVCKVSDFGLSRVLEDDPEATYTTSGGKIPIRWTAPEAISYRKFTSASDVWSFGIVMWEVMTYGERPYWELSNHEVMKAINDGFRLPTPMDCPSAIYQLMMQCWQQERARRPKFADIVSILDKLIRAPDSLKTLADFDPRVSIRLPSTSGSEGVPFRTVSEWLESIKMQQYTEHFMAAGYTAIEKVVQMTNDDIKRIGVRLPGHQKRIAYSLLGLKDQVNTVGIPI
Test [5] has the same target. The conditions noted are these: at 1 µM.
For test [6], the target named is T1, Ephrin type-A receptor 3 (Homo sapiens) (UniProt P29320).
T1 sequence (whole entry): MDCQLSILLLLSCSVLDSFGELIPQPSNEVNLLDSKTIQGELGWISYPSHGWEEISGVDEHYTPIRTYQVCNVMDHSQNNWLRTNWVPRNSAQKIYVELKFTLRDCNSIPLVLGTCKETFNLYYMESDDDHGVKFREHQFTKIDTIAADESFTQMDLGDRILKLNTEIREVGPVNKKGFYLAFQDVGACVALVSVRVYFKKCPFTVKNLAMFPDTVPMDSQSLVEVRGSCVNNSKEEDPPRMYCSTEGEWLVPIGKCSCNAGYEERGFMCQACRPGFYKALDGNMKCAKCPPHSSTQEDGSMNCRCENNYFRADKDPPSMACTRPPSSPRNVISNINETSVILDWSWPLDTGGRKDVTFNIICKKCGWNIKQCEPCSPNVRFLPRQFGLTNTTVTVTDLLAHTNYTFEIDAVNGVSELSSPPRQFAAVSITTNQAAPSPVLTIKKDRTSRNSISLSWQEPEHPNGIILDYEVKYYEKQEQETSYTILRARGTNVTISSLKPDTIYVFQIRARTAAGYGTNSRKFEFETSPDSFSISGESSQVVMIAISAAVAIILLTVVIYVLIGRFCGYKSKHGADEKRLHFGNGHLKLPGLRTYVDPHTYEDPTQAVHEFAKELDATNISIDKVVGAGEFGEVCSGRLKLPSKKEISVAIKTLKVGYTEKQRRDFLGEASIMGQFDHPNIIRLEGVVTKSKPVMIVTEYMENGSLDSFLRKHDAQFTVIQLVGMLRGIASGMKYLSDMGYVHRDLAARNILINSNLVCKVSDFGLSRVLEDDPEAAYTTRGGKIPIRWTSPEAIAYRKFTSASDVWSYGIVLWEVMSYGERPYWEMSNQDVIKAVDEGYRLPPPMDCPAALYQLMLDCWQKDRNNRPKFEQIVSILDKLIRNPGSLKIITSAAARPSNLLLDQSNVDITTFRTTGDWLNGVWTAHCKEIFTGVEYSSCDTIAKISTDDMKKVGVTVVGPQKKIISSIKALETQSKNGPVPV
The conditions noted are these: at 0.1 µM.

The target of test [7] is T1, Ephrin type-A receptor 3 (Homo sapiens). The conditions noted are these: at 1 µM.
Test [8] deals with Ephrin type-A receptor 4 (Homo sapiens) (UniProt P54764). The conditions noted are these: at 0.1 µM.
Chain of Ephrin type-A receptor 4 (Homo sapiens) (P54764 whole entry): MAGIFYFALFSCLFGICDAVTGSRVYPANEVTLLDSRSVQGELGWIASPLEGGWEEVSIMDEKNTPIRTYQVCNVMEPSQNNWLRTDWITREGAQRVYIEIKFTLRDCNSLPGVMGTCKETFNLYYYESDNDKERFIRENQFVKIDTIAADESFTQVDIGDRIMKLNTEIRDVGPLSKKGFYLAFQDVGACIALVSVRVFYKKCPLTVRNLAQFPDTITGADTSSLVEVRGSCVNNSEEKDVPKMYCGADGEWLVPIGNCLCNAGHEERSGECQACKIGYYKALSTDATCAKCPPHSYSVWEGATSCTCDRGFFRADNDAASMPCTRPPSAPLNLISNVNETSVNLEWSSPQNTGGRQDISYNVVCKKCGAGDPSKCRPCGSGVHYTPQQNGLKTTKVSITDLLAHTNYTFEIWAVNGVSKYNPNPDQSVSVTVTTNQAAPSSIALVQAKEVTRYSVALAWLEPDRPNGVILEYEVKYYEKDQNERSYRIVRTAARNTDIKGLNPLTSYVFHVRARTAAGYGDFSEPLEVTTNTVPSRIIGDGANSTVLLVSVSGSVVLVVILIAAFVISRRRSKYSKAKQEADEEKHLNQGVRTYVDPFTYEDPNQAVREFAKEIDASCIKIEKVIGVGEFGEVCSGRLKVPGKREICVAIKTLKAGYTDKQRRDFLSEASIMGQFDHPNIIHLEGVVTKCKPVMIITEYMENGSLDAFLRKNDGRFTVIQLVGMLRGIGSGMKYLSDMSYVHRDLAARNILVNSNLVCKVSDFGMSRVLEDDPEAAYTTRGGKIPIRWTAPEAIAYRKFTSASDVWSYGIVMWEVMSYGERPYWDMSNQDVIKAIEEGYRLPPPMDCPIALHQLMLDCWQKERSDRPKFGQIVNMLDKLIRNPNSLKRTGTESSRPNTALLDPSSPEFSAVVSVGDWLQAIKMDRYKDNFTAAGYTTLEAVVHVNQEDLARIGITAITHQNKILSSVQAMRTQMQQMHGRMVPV
The target is the same in test [9]. The conditions noted are these: at 1 µM.
For test [10], the target named is T2, Ephrin type-B receptor 2 (Homo sapiens) (UniProt P29323).
T2 sequence (whole entry): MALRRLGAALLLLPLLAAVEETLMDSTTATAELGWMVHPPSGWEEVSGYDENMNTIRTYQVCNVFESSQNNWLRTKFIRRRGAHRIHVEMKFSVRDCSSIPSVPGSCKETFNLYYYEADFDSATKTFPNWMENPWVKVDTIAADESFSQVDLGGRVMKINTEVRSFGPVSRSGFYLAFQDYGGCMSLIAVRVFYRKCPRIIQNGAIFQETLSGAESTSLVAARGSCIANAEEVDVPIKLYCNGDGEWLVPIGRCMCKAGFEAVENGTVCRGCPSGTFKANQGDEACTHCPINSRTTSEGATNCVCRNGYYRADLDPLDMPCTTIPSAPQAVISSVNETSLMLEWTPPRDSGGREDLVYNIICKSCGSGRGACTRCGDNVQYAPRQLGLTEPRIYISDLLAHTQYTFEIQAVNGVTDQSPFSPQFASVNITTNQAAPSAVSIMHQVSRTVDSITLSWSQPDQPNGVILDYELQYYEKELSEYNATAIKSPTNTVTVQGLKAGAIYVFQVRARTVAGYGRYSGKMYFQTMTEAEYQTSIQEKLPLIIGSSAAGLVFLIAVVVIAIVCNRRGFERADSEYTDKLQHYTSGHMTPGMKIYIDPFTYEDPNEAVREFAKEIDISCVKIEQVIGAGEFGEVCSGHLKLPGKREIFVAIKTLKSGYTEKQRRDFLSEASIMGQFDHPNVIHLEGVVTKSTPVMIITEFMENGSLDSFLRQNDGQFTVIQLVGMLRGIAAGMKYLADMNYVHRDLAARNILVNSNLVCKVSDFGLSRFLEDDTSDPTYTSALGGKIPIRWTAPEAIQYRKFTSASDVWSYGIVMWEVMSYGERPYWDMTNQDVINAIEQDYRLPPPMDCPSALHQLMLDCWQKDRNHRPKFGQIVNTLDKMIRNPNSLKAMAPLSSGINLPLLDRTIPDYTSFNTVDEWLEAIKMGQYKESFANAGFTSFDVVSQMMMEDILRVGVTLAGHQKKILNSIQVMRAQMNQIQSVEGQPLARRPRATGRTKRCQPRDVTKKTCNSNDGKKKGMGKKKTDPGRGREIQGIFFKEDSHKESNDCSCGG
The conditions noted are these: at 0.1 µM.

Test [11] has as its target T2, Ephrin type-B receptor 2 (Homo sapiens). Conditions: at 1 µM.
The target in test [12] is T3, Ephrin type-B receptor 3 (Homo sapiens) (UniProt P54753).
T3 sequence (whole entry): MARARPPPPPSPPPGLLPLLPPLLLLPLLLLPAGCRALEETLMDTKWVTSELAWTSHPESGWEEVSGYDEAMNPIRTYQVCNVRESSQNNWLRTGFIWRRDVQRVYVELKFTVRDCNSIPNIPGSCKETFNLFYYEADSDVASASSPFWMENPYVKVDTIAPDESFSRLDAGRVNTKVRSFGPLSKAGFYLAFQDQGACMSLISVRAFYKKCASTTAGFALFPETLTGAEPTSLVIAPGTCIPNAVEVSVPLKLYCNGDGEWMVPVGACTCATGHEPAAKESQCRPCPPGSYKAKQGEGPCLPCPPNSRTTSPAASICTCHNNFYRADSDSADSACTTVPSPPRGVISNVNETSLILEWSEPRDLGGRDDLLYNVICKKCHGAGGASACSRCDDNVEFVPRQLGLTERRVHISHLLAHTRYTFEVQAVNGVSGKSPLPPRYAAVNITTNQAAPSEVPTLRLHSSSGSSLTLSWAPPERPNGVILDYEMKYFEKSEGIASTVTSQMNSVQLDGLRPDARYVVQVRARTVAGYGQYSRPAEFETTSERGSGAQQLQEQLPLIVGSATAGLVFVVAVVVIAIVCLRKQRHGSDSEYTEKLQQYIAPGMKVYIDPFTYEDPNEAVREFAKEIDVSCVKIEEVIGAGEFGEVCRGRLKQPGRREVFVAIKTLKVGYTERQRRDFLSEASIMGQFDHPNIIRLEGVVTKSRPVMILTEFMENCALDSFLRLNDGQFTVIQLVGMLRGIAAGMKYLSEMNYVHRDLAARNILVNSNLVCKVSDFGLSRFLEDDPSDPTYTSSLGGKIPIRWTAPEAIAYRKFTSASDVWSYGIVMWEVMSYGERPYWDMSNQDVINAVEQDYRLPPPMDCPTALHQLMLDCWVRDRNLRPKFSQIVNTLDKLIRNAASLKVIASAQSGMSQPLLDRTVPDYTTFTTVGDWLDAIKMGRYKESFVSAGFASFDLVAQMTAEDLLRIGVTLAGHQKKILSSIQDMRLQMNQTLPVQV
Conditions: at 0.1 µM.

The target of test [13] is T3, Ephrin type-B receptor 3 (Homo sapiens). The conditions noted are these: at 1 µM.
In test [14] the target is T4, Ephrin type-B receptor 4 (Homo sapiens) (UniProt P54760).
T4 sequence (whole entry): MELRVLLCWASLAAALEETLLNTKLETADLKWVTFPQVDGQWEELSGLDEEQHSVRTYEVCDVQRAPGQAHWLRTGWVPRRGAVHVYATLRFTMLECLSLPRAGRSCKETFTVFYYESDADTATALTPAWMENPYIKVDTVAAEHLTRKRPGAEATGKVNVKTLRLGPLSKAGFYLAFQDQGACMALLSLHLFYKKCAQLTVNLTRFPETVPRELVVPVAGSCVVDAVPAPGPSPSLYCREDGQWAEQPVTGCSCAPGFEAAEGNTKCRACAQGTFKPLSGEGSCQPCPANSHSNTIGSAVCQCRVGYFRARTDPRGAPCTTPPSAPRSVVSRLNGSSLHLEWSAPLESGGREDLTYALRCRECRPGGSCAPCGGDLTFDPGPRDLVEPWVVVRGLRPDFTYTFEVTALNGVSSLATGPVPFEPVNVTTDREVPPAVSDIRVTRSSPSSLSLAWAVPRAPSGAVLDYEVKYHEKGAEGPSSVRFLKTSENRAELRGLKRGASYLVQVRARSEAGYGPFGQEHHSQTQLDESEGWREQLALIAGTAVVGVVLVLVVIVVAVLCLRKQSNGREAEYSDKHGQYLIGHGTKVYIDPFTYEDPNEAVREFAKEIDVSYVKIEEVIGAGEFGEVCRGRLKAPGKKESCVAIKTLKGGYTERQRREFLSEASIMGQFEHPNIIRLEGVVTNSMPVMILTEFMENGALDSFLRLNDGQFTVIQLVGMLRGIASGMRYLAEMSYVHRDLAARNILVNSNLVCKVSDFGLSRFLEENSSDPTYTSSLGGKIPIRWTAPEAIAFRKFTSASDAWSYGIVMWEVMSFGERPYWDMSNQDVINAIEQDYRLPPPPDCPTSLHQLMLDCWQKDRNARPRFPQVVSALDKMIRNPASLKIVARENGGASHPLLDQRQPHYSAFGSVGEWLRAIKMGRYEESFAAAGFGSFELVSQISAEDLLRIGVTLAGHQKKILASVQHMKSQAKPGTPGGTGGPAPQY
Conditions: at 0.1 µM.

For test [15], the target named is T4, Ephrin type-B receptor 4 (Homo sapiens). Conditions: at 1 µM.
Test [16] concerns the target Receptor tyrosine-protein kinase erbB-2 (Homo sapiens) (UniProt P04626). Conditions: at 0.1 µM.
For test [17] the target is unchanged. The conditions noted are these: at 1 µM.
For test [18], the target named is Receptor tyrosine-protein kinase erbB-4 (Homo sapiens) (UniProt Q15303). Conditions: at 1 µM.
Chain of Receptor tyrosine-protein kinase erbB-4 (Homo sapiens) (Q15303 whole entry): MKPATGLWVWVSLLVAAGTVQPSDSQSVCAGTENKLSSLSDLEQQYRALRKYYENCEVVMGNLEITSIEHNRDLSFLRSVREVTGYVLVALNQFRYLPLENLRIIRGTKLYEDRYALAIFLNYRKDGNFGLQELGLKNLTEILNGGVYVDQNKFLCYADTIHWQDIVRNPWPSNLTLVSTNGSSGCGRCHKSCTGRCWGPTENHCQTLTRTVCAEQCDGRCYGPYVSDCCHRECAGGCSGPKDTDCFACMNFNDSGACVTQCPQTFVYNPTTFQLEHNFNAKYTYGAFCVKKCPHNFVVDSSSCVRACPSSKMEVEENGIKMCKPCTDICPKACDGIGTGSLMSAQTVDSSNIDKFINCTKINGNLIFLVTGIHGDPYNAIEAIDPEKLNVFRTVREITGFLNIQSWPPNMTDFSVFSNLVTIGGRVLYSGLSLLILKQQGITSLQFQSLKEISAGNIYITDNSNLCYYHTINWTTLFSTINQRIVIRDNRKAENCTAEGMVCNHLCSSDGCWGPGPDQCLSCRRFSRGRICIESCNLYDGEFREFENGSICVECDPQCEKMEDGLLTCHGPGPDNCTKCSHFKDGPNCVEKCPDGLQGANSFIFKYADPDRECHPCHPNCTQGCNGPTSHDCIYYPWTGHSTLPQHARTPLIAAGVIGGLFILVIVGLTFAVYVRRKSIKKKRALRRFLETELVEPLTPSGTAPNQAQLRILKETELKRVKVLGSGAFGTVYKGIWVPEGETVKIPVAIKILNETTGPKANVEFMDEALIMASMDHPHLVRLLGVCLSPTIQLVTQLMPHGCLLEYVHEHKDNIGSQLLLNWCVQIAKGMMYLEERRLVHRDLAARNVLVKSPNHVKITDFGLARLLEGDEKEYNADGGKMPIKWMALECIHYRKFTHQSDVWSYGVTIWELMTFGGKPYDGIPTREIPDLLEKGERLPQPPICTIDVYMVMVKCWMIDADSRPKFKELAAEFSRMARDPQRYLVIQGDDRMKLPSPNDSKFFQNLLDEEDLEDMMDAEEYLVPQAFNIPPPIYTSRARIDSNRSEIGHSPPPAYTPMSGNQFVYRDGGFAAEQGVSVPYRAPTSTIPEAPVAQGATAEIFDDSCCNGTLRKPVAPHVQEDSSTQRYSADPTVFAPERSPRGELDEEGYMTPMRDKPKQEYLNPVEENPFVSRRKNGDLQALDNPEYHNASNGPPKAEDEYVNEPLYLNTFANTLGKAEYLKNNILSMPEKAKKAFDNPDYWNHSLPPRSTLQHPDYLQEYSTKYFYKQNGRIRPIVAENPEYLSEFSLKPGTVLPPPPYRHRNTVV
Test [19] concerns the target Tyrosine-protein kinase Fer (Homo sapiens) (UniProt P16591). The conditions noted are these: at 0.1 µM.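 Note: reported figures are averaged percent inhibition of FER.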
For test [20], the target named is Receptor tyrosine-protein kinase erbB-4 (Homo sapiens) (UniProt Q15303). The conditions noted are these: at 0.1 µM.

Chain of Epidermal growth factor receptor (Homo sapiens), P00533 [T790M] (P00533 whole entry T790M): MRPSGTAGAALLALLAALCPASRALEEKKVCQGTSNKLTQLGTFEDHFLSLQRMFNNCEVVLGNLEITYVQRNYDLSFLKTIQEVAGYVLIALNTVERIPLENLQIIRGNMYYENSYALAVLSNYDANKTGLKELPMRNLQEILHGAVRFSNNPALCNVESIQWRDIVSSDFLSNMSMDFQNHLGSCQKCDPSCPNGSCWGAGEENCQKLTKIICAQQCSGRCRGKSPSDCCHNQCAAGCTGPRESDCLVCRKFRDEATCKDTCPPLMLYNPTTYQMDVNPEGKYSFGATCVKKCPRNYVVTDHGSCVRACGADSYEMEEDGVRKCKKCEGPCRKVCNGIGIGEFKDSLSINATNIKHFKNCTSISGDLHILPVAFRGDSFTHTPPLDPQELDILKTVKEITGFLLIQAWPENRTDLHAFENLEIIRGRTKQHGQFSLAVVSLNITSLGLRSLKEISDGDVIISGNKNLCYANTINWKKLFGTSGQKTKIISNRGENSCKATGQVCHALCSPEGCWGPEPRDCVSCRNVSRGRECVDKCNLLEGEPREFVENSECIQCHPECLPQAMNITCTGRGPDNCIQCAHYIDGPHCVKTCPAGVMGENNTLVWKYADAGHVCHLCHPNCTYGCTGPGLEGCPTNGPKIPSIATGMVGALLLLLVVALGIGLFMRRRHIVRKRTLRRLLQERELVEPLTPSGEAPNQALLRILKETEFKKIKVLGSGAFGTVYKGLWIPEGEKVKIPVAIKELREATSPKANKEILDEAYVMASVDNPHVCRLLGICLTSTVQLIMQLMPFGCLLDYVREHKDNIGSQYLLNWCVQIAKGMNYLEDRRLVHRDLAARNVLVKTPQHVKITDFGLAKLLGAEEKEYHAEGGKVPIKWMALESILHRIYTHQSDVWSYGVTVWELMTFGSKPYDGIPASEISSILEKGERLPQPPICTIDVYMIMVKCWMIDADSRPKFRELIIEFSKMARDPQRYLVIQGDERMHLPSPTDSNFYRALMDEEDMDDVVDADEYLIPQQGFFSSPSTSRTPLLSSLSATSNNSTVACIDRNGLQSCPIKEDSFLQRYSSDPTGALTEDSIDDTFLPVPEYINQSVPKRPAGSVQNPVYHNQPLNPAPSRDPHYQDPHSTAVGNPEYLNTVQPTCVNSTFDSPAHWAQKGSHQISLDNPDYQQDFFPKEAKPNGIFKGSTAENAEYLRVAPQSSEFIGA

In general, inhibition refers to the change of the read-out against control, counted positive when it falls. On to `Nc1nc(-c2cccc(Cl)c2)c(-c2ccc3ncccc3n2)s1`, for which the inhibition in test [1] came to 6.65%; in test [2], 5%; in test [3], 7.85%; in test [4], 0.6%; in test [5], 0.92%; in test [6] it was 4.59%. Besides, the inhibition amounted to 4.27% in test [7]; 11% in test [8]; 14.8% in test [9]; 6.05% in [10]; 15.5% in test [11]; 5.95% in [12]. For the same compound, the inhibition in test [13] worked out at 5.53%; in test [14], 2.58%; in [15], 3.57%; in test [16], 2.61%; in [17], 5.7%; in test [18], 28.1%. In addition, the inhibition in test [19] amounted to 4.91%.
With `Cc1ccc(O)cc1Nc1ccnc2cc(-c3ccccn3)ccc12`, the inhibition was determined as 15.3% in test [1]; 3.59% in test [2]; 30.4% in test [3]; 34.4% in test [4]; 80.2% in [5]; 79.3% in test [6]. In addition, the inhibition in test [7] came out at 87.5%; in [8] it was 91.2%; in test [9], 90.9%; in test [10], 90.5%; in test [11], 91.9%; in [12] it was 18.1%. Moreover, the inhibition in test [13] came out at 53.3%; in test [14] it was 87.3%; in test [15], 95.1%; in test [16], 2.16%; in [17] it was 11.6%; in test [20], 35.1%. In addition, the inhibition in [18] was 75.6%; in test [19] it was 5.39%.
As to `c1cc(-c2cnn3nc(N4CCOCC4)ccc23)nc(NC2CC2)n1`, the inhibition was found to be 0.49% in [1]; 1.11% in [2]; 1.53% in test [3]; 2.12% in test [4]; 0.18% in test [5]; 5.23% in test [6]. The inhibition in [7] was 5.8%; in test [8] it was 10.2%; in test [9], 10.9%; in test [10] it was 10.2%; in [11], 9.21%; in test [12] it was 2.88%. Further, the inhibition in test [13] came to 3.96%; in [14], 0.45%; in [15], 1.96%; in [16], 1.45%; in test [17], 1.94%; in test [20] it was 13.6%. The inhibition in test [18] turned out to be 15.3%; in test [19], 0.53%.
In the case of `CCn1c(-c2nonc2N)nc2c(C#CC(C)(C)O)nc(OC[C@H](N)c3ccccc3)cc21`, the inhibition in test [1] was 4.71%; in test [2], 0.92%; in [3], 2.55%; in [4], 0.4%; in test [5] it was -0.31%; in test [6], 2.11%. For the same compound, the inhibition in test [7] amounted to 1.87%; in [8], 5.06%; in test [9] it was 4.87%; in test [10], 0.04%; in [11] it was 0.23%; in test [12] it was 0.72%. The inhibition in test [13] is 1.06%; in [14], 1.68%; in test [15], 1.24%; in test [16], 0.79%; in test [17], 3.43%; in test [20], 6.48%. Moreover, the inhibition turned out to be 28.9% in [18] and 2.98% in [19].
